Reference: PubChem BioAssay (Tox21)
Where “and” joins values, the source holds several entries; their conditions need not be identical. Identical values can stand only once. Records with an inconclusive call do not appear. Where a structure was tested more than once in an assay, its records may differ in their call. Calls of active or inactive are those of the source. Unless noted, calls come from the whole dose curve; as a rule, active = well fitted curve in the direction sought with a large enough effect in the repeat runs; inconclusive = weak or mixed curves; inactive = no such curve, though single readings can be large; an effect the other way counts as inactive or inconclusive.

How the values were obtained:
[1] = qHTS RealTime-Glo MT Cell Viability Assay in HEK293 cells - 0 hour (AID 1224880); note: top concentration of the series differs between compounds; nearly all actives have a fitted effect of over 45% in size
Outline: (§1)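 Measured as luminescence from the same continuously cultured HEK293 wells at successive time points (0, 8, 16, 24, 32, 40 h) after compound addition. Reagent present from seeding; dosing at 5 h; incubation 37 C.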

[2] = A CellTox Green Cytotoxicity Assay to monitor cytotoxicity in HEK293 cells - 32 hour (AID 1224881); note: nearly all actives have a fitted effect of over 40% in size; note: potency is the fitted concentration of half-maximal effect
Outline: (§2)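 Homogeneous no-lysis format: HEK293 cell suspension mixed with CellTox Green reagent, seeded, incubated 5 h at 37 C/5% CO2, then dosed by pintool with compound in DMSO.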

[3] = A CellTox Green Cytotoxicity Assay to monitor cytotoxicity in HepG2 cells - 0 hour (AID 1224882); note: nearly all actives have a fitted effect of over 35% in size
Outline: (§3)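 Fluorescent DNA-binding dye, 600 HepG2 cells/well, 5 h preincubation then compound in DMSO; same plates read at 0–40 h, 37 C.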

[4] = A CellTox Green Cytotoxicity Assay to monitor cytotoxicity in HepG2 cells - 32 hour (AID 1224883); note: nearly all actives have a fitted effect of over 50% in size; note: potency is the fitted concentration of half-maximal effect
Outline: as §3

[5] = A CellTox Green Cytotoxicity Assay to monitor cytotoxicity in HEK293 cells - 8 hour (AID 1224884); note: nearly all actives have a fitted effect of over 35% in size; note: potency is the fitted concentration of half-maximal effect
Outline: as §2

[6] = qHTS RealTime-Glo MT Cell Viability Assay in HepG2 cells - 16 hour (AID 1224885); note: nearly all actives have a fitted effect of over 50% in size; note: potency is the fitted concentration of half-maximal effect
Outline: (§4)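 Cell number in HepG2 cultures estimated from NanoLuc luminescence generated by metabolic reduction of a prosubstrate by living cells. The homogeneous, nonlytic format allowed repeated reads at 0, 8, 16, 24, 32 and 40 h of compound exposure.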

[7] = qHTS RealTime-Glo MT Cell Viability Assay in HEK293 cells - 24 hour (AID 1224886); note: nearly all actives have a fitted effect of over 50% in size; note: potency is the fitted concentration of half-maximal effect
Outline: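 Homogeneous bioluminescent viability format in HEK293 cells (600 cells/well). Following 5 h at 37 C/5% CO2, 23 nL compound was pintooled; the signal was measured repeatedly during 40 h incubation.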

[8] = qHTS RealTime-Glo MT Cell Viability Assay in HEK293 cells - 8 hour (AID 1224887); note: nearly all actives have a fitted effect of over 50% in size; note: potency is the fitted concentration of half-maximal effect
Outline: as §1

[9] = A CellTox Green Cytotoxicity Assay to monitor cytotoxicity in HEK293 cells - 16 hour (AID 1224888); note: nearly all actives have a fitted effect of over 35% in size
Outline: as §2

[10] = qHTS RealTime-Glo MT Cell Viability Assay in HepG2 cells - 0 hour (AID 1224889); note: nearly all actives have a fitted effect of over 50% in size
Outline: as §4

[11] = A CellTox Green Cytotoxicity Assay to monitor cytotoxicity in HepG2 cells - 8 hour (AID 1224890); note: nearly all actives have a fitted effect of over 45% in size; note: potency is the fitted concentration of half-maximal effect
Outline: as §3

[12] = qHTS assay to identify small molecule antagonists of the androgen receptor (AR) signaling pathway using the MDA cell line in the presence of 0.5 nM R1881 - cell viability counter screen (AID 1259242); note: nearly all actives have a fitted effect of over 45% in size
Outline: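 Human breast carcinoma MDA-kb2 cells, cultured without CO2, receive compounds alongside 0.5 nM (final) R1881 agonist. After 16 hr at 37C, viability is taken as live-cell protease signal.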

[13] = qHTS assay to identify small molecule HDAC inhibitors (AID 1259364); note: potency is the fitted concentration of half-maximal effect;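 note: wild-type HCT-116 cells with endogenous class I/II HDAC activity; nearly all actives have a fitted effect of over 45% in size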
Outline: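 After a 2 hr compound incubation (37C, 5% CO2), HCT-116 cells seeded at 1,500/well the day before received HDAC-Glo reagent; signal read as luminescence after 30 min at room temperature.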

[14] = qHTS assay to identify small molecule HDAC inhibitors - cell viability counter screen (AID 1259365)
Outline: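 Luminescence from CellTiter-Glo, developed 30min at room temperature, reports viability of wild-type HCT-116 cells treated 2hr with compounds at 37 C and 5% CO2 after overnight plating.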

[15] = qHTS assay to identify small molecule antagonists of the sonic hedgehog signaling (Shh) pathway - cell viability counter screen (AID 1259367); note: nearly all actives have a fitted effect of over 55% in size
Outline: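 Tox21 library chemicals were tested on a Gli1-Luc NIH/3T3 clone (2,000 cells/well) stimulated by conditioned medium; viability was quantified as fluorescence from CellTiter-Fluor reagent added at 23 hr.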

[16] = qHTS assay to identify small molecule antagonists of the estrogen receptor alpha (ER-alpha) signaling pathway using the BG1 cell line in the presence of 0.1 nM 17-beta-estradiol - cell viability counter screen (AID 1259241); note: nearly all actives have a fitted effect of over 40% in size
Outline: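 VM7Luc4E2, 4,000 cells/well, phenol red-free medium + 10% charcoal-stripped FBS; 24 hr plating; cpd + 0.1 nM E2 final, 22 hr 37C/5% CO2; CellTiter-Fluor 30 min, fluorescence.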

[17] = biological target: Estrogen receptor (Homo sapiens) (UniProt P03372); test: qHTS assay to identify small molecule antagonists of the estrogen receptor alpha (ER-alpha) signaling pathway using the BG1 cell line in the presence of 0.1 nM 17-beta-estradiol (AID 1259244); note: nearly all actives have a fitted effect of over 50% in size
Estrogen receptor (Homo sapiens), sequence (P03372 whole entry, looked up): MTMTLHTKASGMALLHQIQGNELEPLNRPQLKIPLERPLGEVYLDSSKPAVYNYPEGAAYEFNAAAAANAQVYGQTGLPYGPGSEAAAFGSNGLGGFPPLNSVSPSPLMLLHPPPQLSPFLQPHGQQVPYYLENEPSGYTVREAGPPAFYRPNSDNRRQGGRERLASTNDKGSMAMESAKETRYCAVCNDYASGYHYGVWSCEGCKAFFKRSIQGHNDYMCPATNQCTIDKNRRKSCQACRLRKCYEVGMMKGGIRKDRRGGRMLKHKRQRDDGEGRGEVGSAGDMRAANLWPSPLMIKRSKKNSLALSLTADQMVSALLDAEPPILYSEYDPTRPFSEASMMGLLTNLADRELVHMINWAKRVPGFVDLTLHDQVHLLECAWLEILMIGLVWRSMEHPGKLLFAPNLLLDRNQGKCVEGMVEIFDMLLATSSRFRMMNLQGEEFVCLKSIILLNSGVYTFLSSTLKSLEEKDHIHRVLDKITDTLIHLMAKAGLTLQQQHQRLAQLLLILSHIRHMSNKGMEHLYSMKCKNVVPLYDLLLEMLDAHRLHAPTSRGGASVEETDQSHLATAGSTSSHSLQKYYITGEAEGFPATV
Outline: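 Seeding of stripped-serum-adapted VM7Luc4E2 cells, 24 h attachment, compound transfer, then 0.1 nM final 17beta-estradiol; after 22 h incubation, ONE-Glo reagent and luminescence reading.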

[18] = qHTS assay to identify small molecule phospholipidosis (PLD) inducers (AID 1259344; active = well fitted curve in the direction sought with a large enough effect; an effect the other way counts as inactive or inconclusive)
Outline: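 Image-based: LipidTOX Red pit count/intensity per well and per cell; HepG2, 24 h compound at 37 C, PFA fixation, Hoechst counterstain.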

[19] = qHTS assay to identify small molecule agonists of the sonic hedgehog signaling (Shh) pathway - cell viability counter screen (AID 1259366); note: nearly all actives have a fitted effect of over 50% in size
Outline: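 Cytotoxicity counter screen run in the same wells as the Shh reporter assay. NIH/3T3 cells carrying a Gli1 response element–driven luciferase were treated with DMSO-dissolved compounds for 24hr, and live-cell protease activity was measured with CellTiter-Fluor.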

[20] = biological target: Androgen receptor (Homo sapiens) (UniProt P10275); test: qHTS assay to identify small molecule antagonists of the androgen receptor (AR) signaling pathway using the MDA cell line in the presence of 0.5 nM R1881 (AID 1259243); note: nearly all actives have a fitted effect of over 50% in size
Androgen receptor (Homo sapiens), sequence (P10275 whole entry, looked up): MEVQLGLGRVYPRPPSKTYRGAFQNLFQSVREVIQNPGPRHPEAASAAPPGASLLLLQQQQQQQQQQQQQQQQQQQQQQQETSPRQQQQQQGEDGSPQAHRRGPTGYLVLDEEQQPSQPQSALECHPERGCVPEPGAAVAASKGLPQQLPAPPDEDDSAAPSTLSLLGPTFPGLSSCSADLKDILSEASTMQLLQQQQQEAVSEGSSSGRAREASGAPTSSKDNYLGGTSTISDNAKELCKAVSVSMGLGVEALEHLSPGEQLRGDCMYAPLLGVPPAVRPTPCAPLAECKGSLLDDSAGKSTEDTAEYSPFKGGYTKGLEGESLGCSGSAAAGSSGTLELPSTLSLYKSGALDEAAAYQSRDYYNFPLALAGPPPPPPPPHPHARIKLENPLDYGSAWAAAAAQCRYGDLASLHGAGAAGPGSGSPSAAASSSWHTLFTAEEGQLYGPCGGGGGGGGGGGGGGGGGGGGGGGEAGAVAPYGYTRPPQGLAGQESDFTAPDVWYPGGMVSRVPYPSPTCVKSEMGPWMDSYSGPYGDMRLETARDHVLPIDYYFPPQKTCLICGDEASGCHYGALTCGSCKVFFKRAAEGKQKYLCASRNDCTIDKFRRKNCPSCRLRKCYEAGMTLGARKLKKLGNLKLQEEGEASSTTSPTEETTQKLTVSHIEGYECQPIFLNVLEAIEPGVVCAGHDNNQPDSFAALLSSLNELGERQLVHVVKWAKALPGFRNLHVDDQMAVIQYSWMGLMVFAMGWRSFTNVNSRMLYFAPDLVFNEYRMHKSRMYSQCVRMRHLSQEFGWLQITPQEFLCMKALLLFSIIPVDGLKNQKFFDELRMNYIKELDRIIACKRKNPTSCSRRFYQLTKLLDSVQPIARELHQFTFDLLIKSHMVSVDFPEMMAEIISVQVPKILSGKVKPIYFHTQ
Outline: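 Cells: MDA-kb2 (MMTV-luc). Stimulus: 0.5 nM R1881. Time: 16 hr, 37C, no CO2. Detection: ONE-Glo luminescence after 30 min at RT.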

Measured: Potency

C/C=C(C)/C=C/C=C(C)C
not listed: [16] | [17] | [18] | [19] | [20]
inactive: all other assays above

CS(=O)(=O)c1ccc([C@@H](O)[C@@H](CO)NC(=O)C(Cl)Cl)cc1
not listed: [7] | [20]
inactive: all other assays above

CC(C)(N=C=O)c1cccc(C(C)(C)N=C=O)c1
not listed: [8] | [17] | [18] | [20]
inactive: all other assays above

Nc1nc2ncc(CNc3ccc(C(=O)N[C@@H](CCC(=O)O)C(=O)O)cc3)nc2c(=O)[nH]1
not listed: [7] | [17]
inactive: all other assays above

COC(=O)c1ccccc1O
not listed: [8] | [20]
inactive: all other assays above

CCCCCC/C=C/CCCCCCCC(=O)O
not listed: [8] | [18] | [19] | [20]
inactive: all other assays above

CCC(=O)O
not listed: [7] | [20]
inactive: all other assays above

O=[N+]([O-])c1cc(N(CCO)CCO)ccc1NCCO
not listed: [12] | [13] | [14] | [16] | [17] | [18]
inactive: all other assays above

CCCCCCCCCCC=CC1CC(=O)OC1=O (centres undefined)
not listed: [8] | [16] | [17] | [18] | [20]
inactive: all other assays above

Cc1ccc(C)c(C)c1
not listed: [8] | [18]
inactive: all other assays above

CN(CCOc1ccc(CC2SC(=O)NC2=O)cc1)c1ccccn1 (centres undefined)
30.5 µM (active) and inactive: [13]
not listed: [7] | [20]
inactive: all other assays above

C=CC(=O)OCCCCCCCC(C)C
not listed: [8] | [18]
inactive: all other assays above

CC(C)Cc1ccccc1
not listed: [8] | [18] | [20]
inactive: all other assays above

CC[Si](OC(C)=O)(OC(C)=O)OC(C)=O
not listed: [8] | [16] | [18] | [20]
inactive: all other assays above

CCOC(=O)[C@H](CCc1ccccc1)N[C@@H](C)C(=O)N1Cc2ccccc2C[C@H]1C(=O)O
not listed: [7] | [15] | [20]
inactive: all other assays above

O=C1N=C(O)CN1/N=C/c1ccc(-c2ccc([N+](=O)[O-])cc2)o1
not listed: [12] | [15] | [16] | [17] | [19] | [20]
inactive: all other assays above

CCCCCCCCCCCCN
inactive and 43.6 µM (active): [2]
inactive and 49 µM (active): [5]
inactive and 24.5 µM (active): [6] | [11]
inactive and 21.9 µM (active): [4]
inactive and 38.9 µM (active): [7] | [8]
not listed: [9] | [17] | [18] | [19] | [20]
inactive: all other assays above

CC(C)(CO)COC(=O)C(C)(C)CO
not listed: [7] | [18] | [19]
inactive: all other assays above

O=C(Oc1ccccc1)c1ccc(O)cc1
active: [13] 21.8 µM and 21.7 µM
not listed: [8] | [16] | [17] | [18] | [20]
inactive: all other assays above

OCC#CCO
not listed: [16] | [17] | [18] | [20]
inactive: all other assays above

CC1Cc2ccccc2N1NC(=O)c1ccc(Cl)c(S(N)(=O)=O)c1 (centres undefined)
not listed: [8] | [19] | [20]
inactive: all other assays above

CCCCC(CC)COC(C)=O (centres undefined)
not listed: [8] | [17] | [18] | [20]
inactive: all other assays above

CC(=O)CCc1ccccc1
not listed: [16] | [17] | [18] | [19] | [20]
inactive: all other assays above

C=C1CC[C@H](O)CC1=C/C=C1\CCC[C@]2(C)[C@@H]([C@H](C)/C=C/[C@H](C)C(C)C)CC[C@@H]12
active: [7] 43.6 µM
not listed: [8] | [15] | [17] | [19] | [20]
inactive: all other assays above

c1ccc2[nH]cnc2c1
not listed: [8] | [17] | [18] | [19] | [20]
inactive: all other assays above

CC(C)NCC(O)COc1cccc2ccccc12 (centres undefined)
inactive: [7]

CS(=O)(=O)Nc1ccc([N+](=O)[O-])cc1Oc1ccccc1
inactive: [7]
